APOBEC3A inh: inhibitors of human APOBEC3A DNA deaminase; P31941; recombinant A3A, FAM/TAMRA ssDNA deamination fluorescence; inhibition, % at 20 µM; 0.41% of 330,000 active;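 active = at least 40% inhibition at 20 µM here, with at most 30% in a related deaminase screen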
LANA-H2A inh: blocks KSHV LANA binding to histone H2A/H2B | 0.6% of 320,000 active | inhibition, % (test concentration not listed) | cell-free LANA-H2A/H2B peptide, fluorescence polarization | Q9QR71; in the data active = inhibition mostly above about 10%, no sharp cut-off; inactive = mostly below about 6.7%
HDAC3 inh: human HDAC3 inhibition | inhibition, % at 8.3 µM | 0.15% of 320,000 active | AID 2718 | O15379 | recombinant HDAC3, fluorogenic peptide/trypsin coupled, fluorescence; in the data active = inhibition above about 26%, passing the limit was not always enough; inconclusive = no clear call, values can overlap the other calls
A3G deaminase: inhibitors of human APOBEC3G DNA deaminase; Q9HC16; recombinant A3G, ssDNA deamination FAM/TAMRA fluorescence; inhibition, % at 20 µM; 0.28% of 330,000 active; AID 493012;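 active = inhibition of at least 40% at 20 µM, with no more than 30% in the related APOBEC3A deaminase screen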
A3G conf: APOBEC3G (human) deaminase inhibition, confirmed. recombinant A3G ssDNA deaminase, UDG/FAM-TAMRA fluorescence. AID 493152. 72% of 890 active. shares compounds with A3G deaminase. inhibition, % at 20 µM;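 active = inhibition reaching a set limit in any replicate at 20 µM, the limit being 80% of the first screen's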
UDG A3G counter: counter-screen for APOBEC3G inhibitors: E. coli UDG; shares compounds with A3G deaminase; UDG counterscreen, FAM/TAMRA oligo fluorescence; inhibition, % at 20 µM; 710 tested, under 10 active; AID 504715;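 active = compounds giving 40% or more inhibition at 20 µM in any one of the three replicates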;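 note: inhibitors lower the FAM signal released by uracil excision and alkaline cleavage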
Of the large screens only hits and unclear results are named; the others gave an inactive call (follow-up assays come after a bar, where shown). An excerpt weighted towards active compounds, which were near 1.4% of everything screened.

COc1ccc(-c2csc(N(CCCN(C)C)C(=O)c3ccccc3C)n2)cc1	HDAC3 inh inconclusive
COC(=O)/C=c1/sc2nc3ccccc3n2c1=O	A3G deaminase 73 | A3G conf 75 | UDG A3G counter inactive
C/C(=N\NC(=O)c1nn(C)c(C)c1Br)c1ccc(NC(=O)C2CCCC2)cc1	none
Cc1cc(Cl)ccc1N=c1ssnc1Cl	A3G deaminase 61 | A3G conf 62 | UDG A3G counter inactive
COCCN1C(=O)N[C@@H](c2cccs2)C(C(=O)OC)=C1C	none
CSc1nsc(SCC(=O)Nc2ccc(C(C)=O)cc2)n1	none
c1ccc(-c2nn3c(Cn4nnc5ccccc54)nnc3s2)cc1	A3G deaminase 46 | A3G conf 41 | UDG A3G counter inactive
Cc1cc(NC(=O)CCCC(=O)NCc2ccccc2)no1	A3G deaminase 44 | A3G conf inactive
CC(O)CC(C(=O)NNc1ccccc1)C(=O)NNc1ccccc1 (stereo not given)	A3G deaminase 44 | A3G conf inactive | UDG A3G counter inactive
CC(C)(C)C1CCC2(CC1)NC(=S)N(c1ccccc1)N2 (stereo not given)	A3G deaminase 49 | A3G conf inactive | UDG A3G counter inactive
CC1(CCc2ccccc2)NC(=S)N(c2ccc(Cl)cc2)N1 (stereo not given)	A3G deaminase 57 | A3G conf inactive
CC(=O)N(Cc1ccc(Cl)cc1)c1cnccn1	none
COc1ccc2nc(Nc3ccc4c(c3)OCO4)sc2c1	none
N#CC1=C2SCN(c3ccccc3)CN2C(=O)CC1c1cccs1 (stereo not given)	A3G deaminase 48 | A3G conf 55 | UDG A3G counter inactive
Cc1ccc(/C=C2\C(=N)N3N=C(CC(=O)N4CCCCC4)SC3=NC2=O)cc1	none
CCc1noc(C)c1C(=O)N1CCN(S(=O)(=O)c2ccc(Cl)cc2)CC1	none
CCN(C[C@H]1N[C@@](Cc2ccccc2)(C(=O)OC)[C@H]2C(=O)N(Cc3ccccc3)C(=O)[C@@H]12)S(=O)(=O)c1ccc(F)cc1	none
N#C/C(=C\c1ccc(F)cc1)c1nc(-c2ccco2)cs1	none
Cc1ccc(C2(C)NC(=O)N(CC(=O)Nc3nc(-c4ccccn4)cs3)C2=O)cc1 (stereo not given)	A3G deaminase 56 | A3G conf 67 | UDG A3G counter inactive
NS(=O)(=O)c1ccc(O)c(NC(=O)c2ccc([N+](=O)[O-])o2)c1	A3G deaminase 64 (no result: HDAC3 inh) | A3G conf 28 | UDG A3G counter inactive
COc1ccc(/C=N/n2c(-c3n[nH]c4c3CCC4)n[nH]c2=S)cc1	A3G deaminase 40 | A3G conf 74 | UDG A3G counter inactive
Cc1nnc(N=c2ssnc2Cl)o1	A3G deaminase 74 | A3G conf 89 | UDG A3G counter inactive
CC(NC(=O)c1sc2cc([N+](=O)[O-])ccc2c1Cl)C(C)(C)C (stereo not given)	A3G deaminase 55 | A3G conf 69 | UDG A3G counter inactive
C=CCC[C@H](Cc1ccc(F)cc1)C(=O)OC[C@@H](Cc1c[nH]c2ccccc12)NC(=O)[C@H](CC=C)CC(=O)N(CCO)Cc1ccccc1	none
CCOc1ccc(Cn2nnc(-c3ccc(S(C)(=O)=O)cc3)n2)cc1OCC	none
CCc1cccc(C)c1NC(=S)NCc1ccc2c(c1)cc(C)n2C	A3G deaminase 40 | A3G conf inactive | UDG A3G counter inactive
O=C(N/N=C/c1ccccc1[N+](=O)[O-])c1ccncc1	none
Cc1cc(=O)oc2cc(NC(=O)C3CCCC3)ccc12	A3G deaminase 57 | A3G conf inactive | UDG A3G counter inactive
COc1ccc(OC)c(/C=N/n2c(-c3n[nH]c4c3CCC4)n[nH]c2=S)c1	A3G deaminase 42 | A3G conf 83 | UDG A3G counter inactive
Cc1ccc(Nc2nnns2)cc1	A3G deaminase 41 | A3G conf 27 | UDG A3G counter inactive
NC(=O)C1CCN(C(=O)CCC(=O)c2cccs2)CC1	none
O=C(COC(=O)c1cc(=O)c2ccccc2o1)NCc1ccccc1	none (no result: LANA-H2A inh, HDAC3 inh)
N#CC1=C2SCN(c3ccccc3)CN2C(=O)CC1c1c(Cl)cccc1Cl (stereo not given)	HDAC3 inh 61, A3G deaminase 59 | A3G conf 65 | UDG A3G counter inactive
COc1ccc(CCN2CC(C(=O)NC3CCOCC3)CCC2=O)cc1 (stereo not given)	none
Cc1ccc(NC(=O)CN2C(=O)NC(C)(CC(C)C)C2=O)c(Br)c1 (stereo not given)	none
COc1ccc2nc(-c3ccccc3)cc(C(=O)OCC(=O)N3CC(C)OC(C)C3)c2c1 (stereo not given)	none

Assay outcomes deposited in PubChem by several laboratories.
